# Reference: the supplement of paper PMC8728848
# Many of the other results were omitted from the sample, so the strongest signals are more common in it than they were.
# B1: RobpsCRA (Robinia pseudoacacia) (protein)
# chain: IKGGYWYSGSGLAVSDINPSHFTHLFCAFADLDPNTNKLTISSSNAAAFSTFTQTVRAKNPSVKTLLSIGGGGGRALAAVFANMASQASRRKSFIDSSIQLARRNNFHGLDLDWEYPSSDIDKTNFASLIREWRAAVATESSTSGTPALLLSAAVGGSDQITPLKYYPGEAIANNLDWVNVMTYDLYTSDSYPTLTQPPAPLFYPRGIFSADEGITKWIQSGVPESKLALGLPFYGFKWRLSDPNNHGLFAPATQGLGAVKYKDIVNTGGQVEFDSTYVTNYCFKGTDWYGYDDTQSISAKVAYAKQRGLFGYFAWHIEQDSNWALS
# What was measured:
# Assay in all cases: glycan array binding signal (z-score within array); higher = stronger binding
# Conditions in all cases: glycan notation: IUPAC condensed, linker removed
# [1] = target: Fuc(a1-2)Gal(b1-3)GlcNAc(b1-3)GalNAc
# Outline: (§1)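 Glycan array data were curated from 3228 arrays in the Consortium for Functional Glycomics database and kept only where the protein sequence was available. Glycan names were converted to IUPAC-condensed notation, and columns mapping to the same glycan were averaged. The binding signal is a within-array Z-score, averaged across arrays of the same protein sequence at different concentrations or buffers and across linkers. Negative Z-scores can be read as non-binding.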
# Fuc(a1-2)Gal(b1-4)Glc = target: Fuc(a1-2)Gal(b1-4)Glc
# Outline: as §1
# [2] = target: Fuc(a1-2)Gal(b1-4)GlcNAc(b1-2)Man(a1-3)[Fuc(a1-2)Gal(b1-4)GlcNAc(b1-2)Man(a1-6)]Man(b1-4)GlcNAc(b1-4)GlcNAc
# Outline: as §1
# [3] = target: Fuc(a1-2)[Gal(a1-3)]Gal(b1-3)GalNAc
# Outline: as §1
# [4] = target: Fuc(a1-2)[Gal(a1-3)]Gal(b1-3)GlcNAc(b1-2)Man(a1-3)[Fuc(a1-2)[Gal(a1-3)]Gal(b1-3)GlcNAc(b1-2)Man(a1-6)]Man(b1-4)GlcNAc(b1-4)GlcNAc
# Outline: as §1
# [5] = target: Fuc(a1-2)[GalNAc(a1-3)]Gal(b1-3)GlcNAc(b1-2)Man(a1-3)[Fuc(a1-2)[GalNAc(a1-3)]Gal(b1-3)GlcNAc(b1-2)Man(a1-6)]Man(b1-4)GlcNAc(b1-4)[Fuc(a1-6)]GlcNAc
# Outline: as §1
# [6] = target: Fuc(a1-2)[GalNAc(a1-3)]Gal(b1-3)GlcNAc(b1-6)GalNAc
# Outline: as §1
# [7] = target: Fuc(a1-2)[GalNAc(a1-3)]Gal(b1-4)GlcNAc(b1-6)GalNAc
# Outline: as §1
# [8] = target: Fuc(a1-2)[GalNAc(a1-3)]Gal(b1-4)[Fuc(a1-3)]GlcNAc
# Outline: as §1
# [9] = target: Fuc(a1-2)[GalNAc(a1-3)]Gal(b1-4)[Fuc(a1-3)]GlcNAc(b1-3)GalNAc
# Outline: as §1
# [10] = target: Fuc(a1-3)[Gal(b1-4)]GlcNAc(b1-3)GalNAc
# Outline: as §1
# [11] = target: Fuc(a1-3)[Gal3S(b1-4)]Glc
# Outline: as §1
# [12] = target: Fuc(a1-3)[Gal3S(b1-4)]GlcNAc6S
# Outline: as §1
# Fuc(a1-4)GlcNAc = target: Fuc(a1-4)GlcNAc
# Outline: as §1
# [13] = target: Gal(a1-3)Gal(b1-3)GlcNAc(b1-6)GalNAc
# Outline: as §1
# [14] = target: Gal(a1-3)[Gal(a1-4)]Gal(b1-4)GlcNAc
# Outline: as §1
# [15] = target: Gal(a1-4)Gal(b1-4)GlcNAc(b1-2)Man(a1-3)[Gal(a1-4)Gal(b1-4)GlcNAc(b1-2)Man(a1-6)]Man(b1-4)GlcNAc(b1-4)GlcNAc
# Outline: as §1
# Gal(b1-2)Gal = target: Gal(b1-2)Gal
# Outline: as §1
# [16] = target: Gal(b1-3)GalNAc(b1-3)Gal(a1-4)Gal(b1-4)Glc
# Outline: as §1
# [17] = target: Gal(b1-3)GlcNAc(b1-2)[Gal(b1-3)GlcNAc(b1-6)]Man(a1-6)[Gal(b1-3)GlcNAc(b1-2)Man(a1-3)]Man(b1-4)GlcNAc(b1-4)GlcNAc
# Outline: as §1
# [18] = target: Gal(b1-3)GlcNAc(b1-3)Gal(b1-4)GlcNAc(b1-3)Gal(b1-4)GlcNAc(b1-2)[Gal(b1-3)GlcNAc(b1-3)Gal(b1-4)GlcNAc(b1-3)Gal(b1-4)GlcNAc(b1-6)]Man(a1-6)[Gal(b1-3)GlcNAc(b1-3)Gal(b1-4)GlcNAc(b1-3)Gal(b1-4)GlcNAc(b1-2)Man(a1-3)]Man(b1-4)GlcNAc(b1-4)[Fuc(a1-6)]GlcNAc
# Outline: as §1
# [19] = target: Gal(b1-3)GlcNAc(b1-6)GalNAc
# Outline: as §1
# [20] = target: Gal(b1-4)GlcNAc(b1-2)Man(a1-3)[Gal(b1-4)GlcNAc(b1-2)Man(a1-6)]Man(b1-4)GlcNAc(b1-4)GlcNAc
# Outline: as §1
# [21] = target: Gal(b1-4)GlcNAc(b1-2)Man(a1-6)[Man(a1-3)]Man(b1-4)GlcNAc(b1-4)GlcNAc
# Outline: as §1
binder,measurement,setting,value
B1,glycan array binding signal (z-score),[1],-0.523
same,glycan array binding signal (z-score),Fuc(a1-2)Gal(b1-4)Glc,0.123
same,glycan array binding signal (z-score),[2],-0.573
same,glycan array binding signal (z-score),[3],-0.447
same,glycan array binding signal (z-score),[4],-0.684
same,glycan array binding signal (z-score),[5],-0.163
same,glycan array binding signal (z-score),[6],-0.584
same,glycan array binding signal (z-score),[7],-0.132
same,glycan array binding signal (z-score),[8],-0.375
same,glycan array binding signal (z-score),[9],16.3
same,glycan array binding signal (z-score),[10],0.084
same,glycan array binding signal (z-score),[11],-0.504
same,glycan array binding signal (z-score),[12],0.763
same,glycan array binding signal (z-score),Fuc(a1-4)GlcNAc,-0.31
same,glycan array binding signal (z-score),[13],-0.356
same,glycan array binding signal (z-score),[14],1.85
same,glycan array binding signal (z-score),[15],0.418
same,glycan array binding signal (z-score),Gal(b1-2)Gal,-0.839
same,glycan array binding signal (z-score),[16],0.121
same,glycan array binding signal (z-score),[17],-0.739
same,glycan array binding signal (z-score),[18],0.989
same,glycan array binding signal (z-score),[19],-0.441
same,glycan array binding signal (z-score),[20],-0.393
same,glycan array binding signal (z-score),[21],0.031
